Reference: PubChem BioAssay (Tox21)
Results filed as inconclusive are left out. The source made the active and inactive calls. Unless noted, calls follow the shape of the dose curve; as a rule, active = well fitted curve in the direction sought with a large enough effect in the repeat runs; inconclusive = weak or mixed curves; inactive = no such curve, though single readings can be large; an effect the other way counts as inactive or inconclusive.

Experiments:
[1] = qHTS assay to identify small molecule antagonists of the retinoid acid receptor (RAR) signaling pathway - cell viability counter screen (AID 1159551); also: nearly all actives have a fitted effect of over 35% in size
Outline: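 In this counter screen, the RARE-luciferase line C3RL4 was exposed for 6 h at 37 C and 5% CO2 to compounds with retinol at 1 uM final. Cellular ATP, read by luminescence, served as the viability measure.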

[2] = qHTS assay to identify small molecule antagonists of the retinoic acid receptor (RAR) signaling pathway (AID 1159552; also: nearly all actives have a fitted effect of over 50% in size)
Outline: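 Test chemicals and DMSO controls were pin-transferred onto C3RL4 cells a day after seeding; retinol (1 uM final) followed at once. Luminescent reporter output was quantified after 6 hr of co-incubation and 30 min with detection reagent.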

[3] = qHTS assay to identify small molecule agonists of the retinoic acid receptor (RAR) signaling pathway (AID 1159553); also: potency is read from the fitted curve at half-maximal effect
Outline: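 In this cell-based screen, 1,000 C3RL4 cells per well were cultured overnight, dosed with test chemicals in DMSO for 6 hr, and assessed for RARE luciferase luminescence.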

[4] = biological target: Luciferin 4-monooxygenase (Photinus pyralis) (UniProt P08659); test: qHTS assay to identify small molecule inhibitors of firefly luciferase (AID 1224835); also: nearly all actives have a fitted effect of over 25% in size; also: potency is read from the fitted curve at half-maximal effect
Luciferin 4-monooxygenase (Photinus pyralis), sequence (P08659 whole entry, looked up): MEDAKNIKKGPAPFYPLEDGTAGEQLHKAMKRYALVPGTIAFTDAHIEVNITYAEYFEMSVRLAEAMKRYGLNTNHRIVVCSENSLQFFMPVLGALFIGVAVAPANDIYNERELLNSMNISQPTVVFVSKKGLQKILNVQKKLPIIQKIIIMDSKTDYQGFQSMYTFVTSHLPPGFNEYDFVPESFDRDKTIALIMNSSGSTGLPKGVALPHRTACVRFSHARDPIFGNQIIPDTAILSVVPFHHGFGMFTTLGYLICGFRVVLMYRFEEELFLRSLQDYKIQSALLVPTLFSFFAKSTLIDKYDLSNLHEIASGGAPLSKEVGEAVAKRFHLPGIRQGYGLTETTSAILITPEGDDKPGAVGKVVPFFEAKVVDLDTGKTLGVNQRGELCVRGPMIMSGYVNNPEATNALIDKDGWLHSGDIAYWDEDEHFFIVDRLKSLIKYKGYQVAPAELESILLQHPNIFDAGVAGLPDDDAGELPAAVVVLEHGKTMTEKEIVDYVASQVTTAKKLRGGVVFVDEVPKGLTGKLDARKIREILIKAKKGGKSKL
Outline: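 Quantitative HTS format; KM concentrations of both substrates. Purified P. pyralis FLuc activity quantified from luminescence images.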

[5] = biological target: Nuclear receptor subfamily 1 group I member 3 (Homo sapiens) (UniProt Q14994); test: qHTS assay to identify small molecule antagonists of the constitutive androstane receptor (CAR) signaling pathway (AID 1224838); also: nearly all actives have a fitted effect of over 40% in size
Nuclear receptor subfamily 1 group I member 3 (Homo sapiens), sequence (Q14994 whole entry, looked up): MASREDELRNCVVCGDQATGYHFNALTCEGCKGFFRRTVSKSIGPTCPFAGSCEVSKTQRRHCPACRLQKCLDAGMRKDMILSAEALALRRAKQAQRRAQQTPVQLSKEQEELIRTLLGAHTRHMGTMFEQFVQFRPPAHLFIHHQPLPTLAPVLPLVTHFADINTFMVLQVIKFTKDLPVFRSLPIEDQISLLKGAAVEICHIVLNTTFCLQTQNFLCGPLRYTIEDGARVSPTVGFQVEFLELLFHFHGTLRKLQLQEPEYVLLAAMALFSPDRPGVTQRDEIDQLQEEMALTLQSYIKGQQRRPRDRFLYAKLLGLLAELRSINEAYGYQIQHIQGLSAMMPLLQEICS
Outline: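 Inhibition of CITCO-driven (50 nM final) CYP2B6 reporter expression is measured in HepG2 cells stably carrying hCAR. Fifteen compound concentrations are applied for 24 h at 37 C, followed by luciferase luminescence.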

[6] = biological target: Nuclear receptor subfamily 1 group I member 3 (Homo sapiens) (UniProt Q14994); test: qHTS assay to identify small molecule agonists of the constitutive androstane receptor (CAR) signaling pathway (AID 1224839); also: nearly all actives have a fitted effect of over 15% in size; also: potency is read from the fitted curve at half-maximal effect
Outline: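 Compounds tested at 15 concentrations on HepG2 cells stably harbouring hCAR and CYP2B6-2.2kb reporter constructs, co-treated with PK11195 (0.75 uM final), 24 h at 37 C; luminescent reporter signal quantified.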

[7] = qHTS assay to identify small molecule antagonists of the estrogen related receptor signaling pathway with the pleiotropic PPARgamma coactivator (PGC) from Tox21 10K library (AID 1224841; call rule not given here; also: series mostly up to about 92 µM; actives are mostly falling curves and most rising ones were filed inactive; nearly all actives have a fitted effect of over 50% in size)
Outline: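 One-Glo luminescence, measured after half an hour at room temperature, quantified reporter output of PGC/ERR cells. These had been plated at 2,000 per well, incubated 6 h, dosed with compounds in DMSO, then kept 18 h at 37 C.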

[8] = qHTS assay to identify small molecule agonists of the estrogen related receptor signaling pathway with the pleiotropic PPARgamma coactivator (PGC) from Tox21 10K library (AID 1224842); also: nearly all actives have a fitted effect of over 15% in size
Outline: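 PGC/ERR reporter cells (NTP line) were seeded 2,000 per well, rested 6 h at 37 C/5% CO2, then pin-dosed with compounds in DMSO for 18 h at 37 C; luciferase read by One-Glo luminescence after 30 min at room temperature.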

[9] = qHTS assay to identify small molecule agonists of the RXR signaling pathway - cell viability counter screen (AID 1159529); also: series mostly up to about 77 µM; nearly all actives have a fitted effect of over 50% in size
Outline: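 Compounds dissolved in DMSO were pinned onto HEK 293T cells carrying a beta-lactamase reporter under RXR-alpha control and incubated 16 hr. Cytotoxicity was then quantified by CellTiter-Glo luminescence.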

[10] = qHTS assay to identify small molecule antagonists of the estrogen related receptor (ERR) signaling pathway from Tox21 library - cell viability counter screen (AID 1224834); also: nearly all actives have a fitted effect of over 30% in size
Outline: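 Counter screen run in ERR cells (2,000 cells/well): cells pre-incubated 6 h, then treated with compounds for 17.5 h at 37 C. Fluorescence was read 30 min after CellTiter-Fluor addition.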

[11] = qHTS assay to identify small molecule agonists of the constitutive androstane receptor (CAR) signaling pathway - cell viability counter screen (AID 1224836); also: series mostly up to about 92 µM; nearly all actives have a fitted effect of over 45% in size
Outline: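 23 h treatment, 37 C, 5% CO2. Cell line: HepG2 stably expressing hCAR with a CYP2B6-2.2kb construct. Co-treatment: PK11195, 0.75 uM final. Read-out: CellTiter-Fluor fluorescence intensity.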

[12] = qHTS assay to identify small molecule antagonists of the constitutive androstane receptor (CAR) signaling pathway - cell viability counter screen (AID 1224837); also: series mostly up to about 92 µM; nearly all actives have a fitted effect of over 45% in size
Outline: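 CITCO at 50 nM final was added alongside compounds (15 concentrations) to double-stable hCAR/CYP2B6-2.2kb HepG2 cells. Following 23 hr at 37 C, cell viability was quantified by CellTiter-Fluor fluorescence intensity.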

[13] = qHTS assay to identify small molecule antagonists of the estrogen related receptor signaling pathway with the pleiotropic PPARgamma coactivator (PGC) from Tox21 10K library - cell viability counter screen (AID 1224840; active = well fitted cell-killing curve with a large enough effect in the repeat runs, not every such curve was filed as active; also: nearly all actives have a fitted effect of over 40% in size)
Outline: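 Readout: fluorescence intensity from CellTiter-Fluor after 30 min at 37 C/5% CO2. Preceded by 17.5 h treatment of PGC/ERR cells with DMSO-dissolved compounds, added 6 h post-seeding.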

[14] = qHTS assay to identify small molecule antagonists of the estrogen related receptor (ERR) signaling pathway - cell viability counter screen (AID 1224818); also: series mostly up to about 46 µM
Outline: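 Viability of ERR cells, CellTiter-Fluor fluorescence; 17.5 h compound exposure at 37 C, DMSO vehicle; 30 min reagent incubation at 37 C/5% CO2.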

[15] = qHTS assay to identify small molecule antagonists of the estrogen related receptor (ERR) signaling pathway (AID 1224819;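 also: luminescence from an ERR-driven luciferase reporter measured with One-Glo reagent; series mostly up to about 46 µM; nearly all actives have a fitted effect of over 50% in size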)
Outline: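 Seed ERR cells 2,000/well; rest 6 h at 37 C/5% CO2; pin compounds in DMSO; incubate 18 h at 37 C; add One-Glo; wait 30 min at room temperature; measure luminescence.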

[16] = qHTS assay to identify small molecule agonists of the estrogen related receptor (ERR) signaling pathway (AID 1224820)
Outline: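 Following a 6 h settling period, 2,000 ERR cells per well receive DMSO-dissolved compounds by pin tool and incubate 18 h at 37 C; agonist activity is scored from One-Glo luminescence read 30 min post-addition.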

[17] = tested on: estrogen-related receptor alpha (ERRalpha) with PGC-1alpha coactivator, human; test: qHTS assay to identify small molecule antagonists of the estrogen related receptor signaling pathway with the pleiotropic PPARgamma coactivator (PGC) (AID 1224821; calls by dose curve)
Outline: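 Screening used NTP's PGC/ERR cells, dosed via pin tool with compound in DMSO alongside positive and negative controls. After 18 h at 37 C, One-Glo reagent sat 30 min at room temperature before luminescence detection.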

[18] = qHTS assay to identify small molecule antagonists of the estrogen related receptor signaling pathway with the pleiotropic PPARgamma coactivator (PGC) cell viability counter screen (AID 1224822; also: series mostly up to about 46 µM)
Outline: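 17.5 h compound treatment of PGC/ERR cells at 37 C; readout CellTiter-Fluor fluorescence; run alongside the PGC/ERR antagonist screen to flag cytotoxic compounds.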

[19] = qHTS assay to identify small molecule agonists of the estrogen related receptor signaling pathway with the pleiotropic PPARgamma coactivator (PGC) (AID 1224823)
Outline: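 In this quantitative high-throughput screen, an 18 h, 37 C treatment of PGC/ERR cells with compounds in DMSO preceded a One-Glo luminescence read taken after 30 min at room temperature.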

Measured: Potency

CCOC(=O)COc1ccc2c(c1)CC(NCC(O)c1cccc(Cl)c1)CC2 (stereo not drawn)
inactive: [1] | [2] | [3] | [4] | [5] | [6] | [7] | [8]

Cc1c(C(=O)NCCO)[n+](=O)c2ccccc2n1[O-]
inactive: [9] | [10] | [4] | [11] | [12] | [5] | [6] | [13]

CN1CCN(C2=Nc3ccccc3Oc3ccc(Cl)cc32)CC1
not listed: [1] | [6] | [7] | [9] | [10] | [11]
inactive: all other assays above

Nc1ccc2ccccc2c1S(=O)(=O)O
inactive: [9] | [2] | [11] | [12] | [5] | [13]
active: [3] 24.8 µM | [4] 32.4 µM | [6] 22.1 µM

CN(CCCN1c2ccccc2CCc2ccccc21)CC(=O)c1ccc(Cl)cc1
inactive: [1] | [2] | [10] | [4] | [11] | [12] | [5] | [13]

O=Cc1ccc(O)c(O)c1O
inactive: [9] | [2] | [4] | [11] | [12] | [5] | [6] | [13]

CC1(C)O[C@@H]2C[C@H]3[C@@H]4CCC5=CC(=O)CC[C@]5(C)[C@@]4(F)[C@@H](O)C[C@]3(C)[C@]2(C(=O)CCl)O1
inactive: [1] | [3] | [10] | [4] | [12] | [5] | [6] | [13]

CCN(CCCc1ccccc1)CCCc1ccccc1
inactive: [1] | [2] | [3] | [10] | [4] | [11] | [12] | [13] | [8]

CCc1cc(Cl)c(OC)c(C(=O)NC[C@@H]2CCCN2CC)c1O
inactive: [1] | [10] | [4] | [12] | [5] | [13] | [7]
